HSF1 inh – HSF1 inhibition | NIH3T3-HGL HSE-luciferase, MG132-induced, luminescence 8 h; stronger effect = lower value | activity change, negative = inhibition, % at 7.5 µM (by protocol) | 0.77% of 300,000 active | AID 2098;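 active = more than half of replicate wells show activity change below -50%, luminescence cut by over half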;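 also: luciferase reports HSF-1 transcriptional activity via heat shock element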
AI-2 QS mod – modulators of Vibrio harveyi AI-2 quorum sensing system. 0.4% of 300,000 active. activity change, % at 7.5 µM. Vibrio harveyi JMH597 AI-2 luminescence/OD600 ratio, 9 h; stronger effect = lower value; strain lacks LuxN and CqsS sensors; 0 = neutral-control median. AID 2094; in the data active = activity change below about -75%, passing the limit was not always enough;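 also: luminescence divided by OD600 gain over 9 h not by final OD600 alone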
PG9 Ab binder – PG9 antibody binding by small molecule. TR-FRET gp120-PG9 antibody binding. inhibition, % at 6.7 µM. 0.43% of 360,000 active. AID 624416; in the data active = inhibition above about 8.5%
HSP90 inh – HSP90 refolding inhibition in rabbit reticulocyte lysate; luciferase refolding luminescence, 3 h; inhibition, % at 5.6 µM; 0.91% of 290,000 active; AID 1789;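 active = inhibition above the screen-wide mean plus 3 SD, computed separately per campaign, cut at about 16% in these data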;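 also: inhibitors lower the luminescence because luciferase stays unfolded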
SMARCA2 act – SMARCA2 function activation, primary screen; MG213 cells, MMTV-luciferase reporter, dexamethasone, overnight; activation, % at 9.1 µM; 1% of 370,000 active; in the data active = activation above about 7.8%
GAA850 FXN act – frataxin GAA850 promoter activation; HEK293 lucGAA850 FXN promoter luciferase reporter, 24 h; percent of 10 µM SAHA response; activation, % at 6 µM; 0.56% of 360,000 active; AID 540364;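 active = activation above the average of all compounds screened plus 3 SD, cutoff fixed separately per campaign, cut at about 7.5% in these data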
SMARCA2 conf – confirmation of SMARCA2 (BRM) function activators; shares compounds with SMARCA2 act; MG213 cells, MMTV-luciferase with dexamethasone, luminescence, overnight; MG213 cells expressing E1A, Rb sequestered; DMSO wells 0%, reference activator 100%; activation, % at 9.1 µM; 30% of 3,500 active;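 active = activation above its plate's cutoff, the mean activation of tested wells plus 3 SD, cut at about 7.9% in these data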
GAL4-VP16 Luc – GAL4-VP16 reporter activation counter-screen | shares compounds with SMARCA2 act | HEK293 GAL4-VP16 pG5luc reporter, luciferase luminescence; scaled: DMSO wells 0%, SAHA wells 100% | activation, % at 9.1 µM | 41% of 3,500 active | AID 686939;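 active = activation above the solvent-only control well mean plus 3 SD, averaged across control plates, cut at about 5.2% in these data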
A number is an active result; 0 = inactive; - = no result given. Shown are actives, neighbours in structure and some others; about 3.4% of the full set was active somewhere.

SMILES	HSF1 inh	AI-2 QS mod	PG9 Ab binder	HSP90 inh	SMARCA2 act	GAA850 FXN act	SMARCA2 conf	GAL4-VP16 Luc
CCCS(=O)(=O)NC(=O)C1(C)CCN(C(=O)Cc2cccc3ccccc23)C1 (configuration not stated)	-	-	-	-	-	0	-	-
COC(=O)c1cc2c(c3c4ccccc4n(S(=O)(=O)c4ccccc4)c13)C(=O)N(Cc1ccco1)C2	-	-	0	-	0	-	-	-
O=C(Nc1cc2nn(-c3ccccc3)nc2cc1Cl)c1ccco1	0	0	0	0	8.8	0	21	11
Cc1cc(O)cc(=O)n1-c1cccc(C(F)(F)F)c1	-	-	0	-	0	-	-	-
COC(=O)[C@H](CC(C)C)N(CCc1cn(Cc2ccccc2)nn1)S(=O)(=O)c1ccccc1Br	-	-	-	-	0	-	-	-
O=[N+]([O-])c1cnc(Sc2ccncn2)s1	-67	-88	0	0	12	0	0	5.5
CCNC(=O)Nc1ccc2c(c1)C(=O)N(C)[C@H]1CC[C@H](CC(=O)N[C@H](C)c3ccccc3)O[C@@H]1CO2	-	-	-	-	0	-	-	-
Cc1cc(C)cc(NS(=O)(=O)c2c(C(=O)N3CCOCC3)c(C)n(C)c2C)c1	0	0	0	0	10	0	0	0
Cc1ccc(CN(C(=O)c2cc3ccccc3oc2=O)C2CCS(=O)(=O)C2)cc1 (configuration not stated)	0	0	0	0	8.7	0	0	0
Cc1ccc(C(=O)c2cnc3cc4c(cc3c2S(=O)(=O)c2ccccc2)OCCO4)cc1	0	0	0	0	9.5	0	0	5.5
COc1cccc(C2C(C(=O)c3cccs3)=C(O)C(=O)N2c2cc(C)on2)c1 (configuration not stated)	0	0	0	0	0	0	-	-
O=C(O)CSc1nc(-c2ccc(Cl)cc2)nc2c1oc1ccccc12	0	0	0	0	0	0	-	-
COc1ccc2c(c1)CNC2CS(=O)(=O)NCc1ccc(F)cc1 (configuration not stated)	-	-	-	-	0	-	-	-
O=c1c2c(nc3c(-c4ccc(Cl)cc4)c[nH]n13)CCCC2	0	0	0	0	0	0	-	-
COc1c(Cl)cnn(-c2ccc(C)cc2)c1=O	0	0	0	0	0	0	-	-
CCC(C(=O)OCC(=O)Nc1ccc(OC)cc1OC)c1ccccc1 (configuration not stated)	0	0	0	0	0	0	-	-
Cc1cc(NC(=O)CN2C(=O)c3ccccc3S2(=O)=O)no1	0	0	0	0	0	0	-	-
N#Cc1cccnc1N1CCN(C(=O)c2cccc3c2C(=O)c2ccc(Cl)cc2S3(=O)=O)CC1	-	-	0	-	13.5	0	13.7	0
COC(=O)C1=C(C)N(Cc2ccc(C(F)(F)F)cc2)C(=NCc2ccccc2C(F)(F)F)NC1c1ccc(Cl)cc1 (configuration not stated)	-	-	0	-	0	-	-	-
COc1ccc(COCC(O)CN2CCc3ccccc3C2)cc1OC (configuration not stated)	0	0	0	0	8.8	0	0	0
Cn1c2ccccc2c(=O)c2ccc(NCCc3cccs3)cc21	-	-	0	-	9.0	10.0	9.4	13.9
CC(C)Oc1ccc(C2CC(=O)N(c3cccc(C(=O)O)c3)C2=O)cc1 (configuration not stated)	0	0	0	0	9.8	0	0	0
C/C(=N\NC(=O)c1cccc(C)c1)c1cccc(NC(=O)c2ccco2)c1	0	0	0	0	11	0	0	0
O=S(=O)(/N=C(/NC(=S)Nc1ccccc1)c1ccccc1)c1ccc(Cl)cc1	0	0	0	0	8.8	0	9.2	6.4
Cc1[nH]c(=O)[nH]c(=O)c1CCSSCCc1c(C)[nH]c(=O)[nH]c1=O	-	-	0	-	0	-	-	-
SMILES	HSF1 inh	AI-2 QS mod	PG9 Ab binder	HSP90 inh	SMARCA2 act	GAA850 FXN act	SMARCA2 conf	GAL4-VP16 Luc
COc1ccc(C(=O)N2CCC[C@@H]2C(=O)N2CCC[C@@H]2C(=O)NCc2ccccc2)cc1F	-	-	0	-	0	-	-	-
CC(CCc1ccccc1)NC(=O)C(=O)Nc1ccccc1 (configuration not stated)	0	0	0	0	8.9	0	11	9.8
O=C(Nc1cccc(Cl)c1)c1ccc2c(c1)OCCO2	0	0	0	0	9.0	0	0	8.7
CCc1nnc(NS(=O)(=O)c2ccc(N3C(=O)c4ccccc4C3=O)cc2)s1	0	0	0	0	11	0	0	0
O=C(Nc1cccc2nsnc12)c1ccc2c(c1)OCCO2	-	0	0	0	8.8	0	0	9.7
Cc1cc(NC(=O)CSc2cn(CCNC(=O)c3ccccc3)c3ccccc23)no1	0	0	-	0	-	0	-	-
c1c2c(cc3sc(N4CCOCC4)nc13)OCO2	0	0	0	0	0	0	-	-
COc1ccc(C(=O)Nc2ccc(NC(=O)c3ccccn3)cn2)cc1	0	0	0	0	0	0	-	-
COc1ccccc1/C=C/c1nc2ccccc2c(=O)o1	0	0	0	0	10	0	0	12
CC(C)CCN(C(=O)c1ccccn1)c1c(N)n(Cc2ccccc2)c(=O)[nH]c1=O	-	-	0	-	8.3	0	0	0
Cc1cccc(-c2cc3nc(C)cc(=O)n3[nH]2)c1	-	-	0	-	9.2	0	0	6.7
O=C1C(Cl)=C(NCCc2ccccc2)C(=O)c2ccccc21	-	-	0	-	0	0	-	-
N#Cc1c(N)nc2c(c1N)CC(CCl)O2 (configuration not stated)	0	0	0	0	9.7	0	0	0
CN1CCN(C(=S)NC(=O)/C=C/c2ccccc2)CC1	0	0	0	0	8.3	0	0	0
N#Cc1c2n(c3c(=O)[nH]cnc13)CCCC2	0	0	0	0	9.3	0	0	0
O=C(CCOc1ccccc1)Nc1ccc(Br)cc1	0	0	0	0	10.8	0	0	5.3
c1ccc(-c2csc(CN3CCCCC3)n2)cc1	-	-	0	-	14	0	8.1	15
Cc1ccc(N2C(=O)CC(N3CCN(c4ccccn4)CC3)C2=O)cc1 (configuration not stated)	0	0	0	0	0	0	-	-
Cc1ccc(-c2csc(NC(=O)c3ccc(C)o3)n2)cc1	0	0	0	0	0	0	-	-
COc1ccc2nc3n(c(=O)c2c1)-c1ccc(Cl)cc1C(=O)NC3Cc1ccc(O)cc1 (configuration not stated)	-	-	0	-	0	0	-	-
COCCNS(=O)(=O)c1ccc2c(c1)C(=O)c1cc(S(=O)(=O)NCCOC)ccc1-2	0	0	0	0	0	0	-	-
CC1CCc2nc(NC(=O)Cc3cccs3)sc2C1 (configuration not stated)	0	0	0	0	0	0	-	-
